These results are taken from PubChem BioAssay.

Each structure is given as a SMILES string. Active and inactive are the calls of the source. Unless noted, no rule for the calls is given here.

Test [1] can be described thus: A549 cell viability effects, profiling panel, calcein-AM fluorescence, 48 h, basal (AID 1162). Also: test concentration not given here. To be noted: higher = more signal.
The nature of test [2]: adipocyte viability effects, profiling panel, cell-based, 3T3-L1 adipocytes, calcein-AM fluorescence, 48 h, basal (AID 1163). Also: test concentration not given here. To be noted: 3T3-L1 adipocytes viability, higher = more signal.
A short description of test [3]: HepG2 cell viability effects, profiling panel, calcein-AM fluorescence, 48 h, basal (AID 1164). Also: test concentration not given here. Particulars: higher = more signal.
Test [4] is described as follows: MM1S cell viability effects, profiling panel, calcein-AM fluorescence, 48 h, basal (AID 1165).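 Also: viability of MM1S multiple myeloma cells under basal unstimulated conditions; test concentration not given here.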 To be noted: higher = more signal.
Test [5] is described as follows: basal RPMI8226 viability, no added stimulus, profiling panel, cell-based, calcein-AM fluorescence, 48 h, PK04 Diversity Set (AID 1166).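 Also: cells grown under basal conditions without added stimulus; test concentration not given here.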 Particulars: RPMI8226 myeloma viability, higher = more signal.
Test [6] in a line: basal HepG2 mitochondrial membrane potential changes, profiling panel, cell-based, JC-1 fluorescence, 24 h, 100 nL compound (AID 1167). Also: test concentration not given here. Particulars: higher = more signal.
The nature of test [7]: basal 3T3-L1 adipocyte mitochondrial potential changes, profiling panel, cell-based, JC-1 fluorescence, 3T3-L1 adipocytes, 24 h, 100 nL compound (AID 1168). Also: test concentration not given here. To be noted: JC-1 mitochondrial fluorescence, higher = more signal, called active from +8 up or from −8 down.
A short description of test [8]: basal RPMI8226 mitochondrial membrane potential changes, profiling panel, cell-based, JC-1 fluorescence, 24 h, 100 nL compound (AID 1169). Also: test concentration not given here. Particulars: RPMI8226 myeloma, JC-1 mitochondrial potential fluorescence, higher = more signal.
Test [9] in a line: basal MM1S mitochondrial membrane potential changes, profiling panel, cell-based, JC-1 fluorescence, 24 h, 100 nL compound (AID 1170). Also: test concentration not given here. To be noted: higher = more signal.
Test [10] can be described thus: A549 lung cancer cell viability effects, profiling panel, resazurin fluorescence, 24 h, PK04 Diversity Set (AID 1171). Also: test concentration not given here. To be noted: higher = more signal, called active from +8 up or from −8 down. A general note: Alamar Blue is a resazurin reagent that responds to reducing activity.
Test [11] can be described thus: HepG2 liver cancer cell viability effects, profiling panel, resazurin fluorescence, 24 h, PK04 Diversity Set (AID 1172). Also: test concentration not given here. To be noted: higher = more signal.
The nature of test [12]: basal S. cerevisiae growth modulation, no modifier, primary screen, OD600, strain BY4716, 24 h, basal condition (AID 1173). To be noted: OD600, 24 h, higher = more signal, called active from +8 up or from −8 down.
Test [13] is described as follows: MM1S myeloma cell viability, profiling panel, resazurin fluorescence, basal, 24 h, PK04 Diversity Set (AID 1174).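 Also: MM1S multiple myeloma cell line; test concentration not given here.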 To be noted: higher = more signal, called active from +8 up or from −8 down.
Test [14] concerns the target Dihydroorotate dehydrogenase (quinone), mitochondrial (Plasmodium falciparum (isolate 3D7)) (UniProt Q08210). Description: PfDHODH enzyme inhibitors, primary screen, biochemical, C-terminal His tag, absorbance 600 nm (AID 1175).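 Also: recombinant parasite enzyme with a five histidine tag at its C terminus; test concentration not given here.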 Particulars: DCIP absorbance 600 nm, higher = more signal, called active from +8 up or from −8 down.
Test [15] in a line: P. aeruginosa biofilm formation inhibitors, primary screen, strain PAO1, LB-PBS medium, absorbance 600 nm (AID 1176). Also: test concentration not given here. Particulars: P. aeruginosa PAO1 growth/biofilm, A600, 12 h; higher = more signal.
Test [16] can be described thus: S. cerevisiae RM11-1a growth modifiers, primary screen, strain RM11-1a, OD600, basal, 24 h (AID 1177).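 Also: cultures grown under basal conditions with no added stressor; test concentration not given here.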 Particulars: OD600, 24 h, higher = more signal, called active from +8 up or from −8 down.
Test [17] can be described thus: E. coli acrAB mutant growth effects, primary screen, E. coli filamentation inducers, strain DRC39, OD650, 24 h (AID 1178).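 Also: growth measured as culture turbidity by optical density at 650 nm; test concentration not given here.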 To be noted: higher = more signal, called active from +8 up or from −8 down.
Test [18] can be described thus: E. coli acrAB mutant growth effects, primary screen, E. coli filamentation inducers, strain DRC39, OD650, 48 h (AID 1179).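 Also: screen aims at cell division blockers that make cells filament.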 To be noted: E. coli DRC39 delta-acrAB growth, higher = more signal, called active from +8 up or from −8 down.
A short description of test [19]: RPMI8226 myeloma cell viability, profiling panel, resazurin fluorescence, basal, 24 h, PK04 Diversity Set (AID 1180).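 Also: RPMI8826 multiple myeloma cell line at 5000 cells per well; test concentration not given here.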 Particulars: higher = more signal.
The target in test [20] is E3 ubiquitin-protein ligase XIAP (Homo sapiens) (UniProt P98170). Description: XIAP binders, primary screen, biophysical, small-molecule microarray, fluorescence 635 nm (AID 1181).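 Also: score merges 667 nm emission and signal to noise over triplicate slides.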 To be noted: small-molecule microarray binding, higher = more signal.
E3 ubiquitin-protein ligase XIAP (Homo sapiens), sequence (P98170 whole entry, looked up): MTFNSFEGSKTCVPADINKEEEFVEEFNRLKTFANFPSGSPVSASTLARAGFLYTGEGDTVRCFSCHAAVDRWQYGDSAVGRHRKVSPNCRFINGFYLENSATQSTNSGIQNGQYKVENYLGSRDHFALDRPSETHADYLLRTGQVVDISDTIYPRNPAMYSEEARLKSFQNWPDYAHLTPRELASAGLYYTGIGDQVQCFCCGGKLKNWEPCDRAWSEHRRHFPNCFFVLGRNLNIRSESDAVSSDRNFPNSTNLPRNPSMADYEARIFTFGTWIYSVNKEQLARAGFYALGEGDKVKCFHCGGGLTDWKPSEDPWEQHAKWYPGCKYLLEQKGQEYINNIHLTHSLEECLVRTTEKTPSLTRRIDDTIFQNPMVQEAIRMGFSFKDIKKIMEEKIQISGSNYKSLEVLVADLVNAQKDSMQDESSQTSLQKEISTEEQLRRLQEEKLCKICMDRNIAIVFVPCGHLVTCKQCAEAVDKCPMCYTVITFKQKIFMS

Dihydroorotate dehydrogenase (quinone), mitochondrial (Plasmodium falciparum (isolate 3D7)), sequence (Q08210 whole entry, looked up): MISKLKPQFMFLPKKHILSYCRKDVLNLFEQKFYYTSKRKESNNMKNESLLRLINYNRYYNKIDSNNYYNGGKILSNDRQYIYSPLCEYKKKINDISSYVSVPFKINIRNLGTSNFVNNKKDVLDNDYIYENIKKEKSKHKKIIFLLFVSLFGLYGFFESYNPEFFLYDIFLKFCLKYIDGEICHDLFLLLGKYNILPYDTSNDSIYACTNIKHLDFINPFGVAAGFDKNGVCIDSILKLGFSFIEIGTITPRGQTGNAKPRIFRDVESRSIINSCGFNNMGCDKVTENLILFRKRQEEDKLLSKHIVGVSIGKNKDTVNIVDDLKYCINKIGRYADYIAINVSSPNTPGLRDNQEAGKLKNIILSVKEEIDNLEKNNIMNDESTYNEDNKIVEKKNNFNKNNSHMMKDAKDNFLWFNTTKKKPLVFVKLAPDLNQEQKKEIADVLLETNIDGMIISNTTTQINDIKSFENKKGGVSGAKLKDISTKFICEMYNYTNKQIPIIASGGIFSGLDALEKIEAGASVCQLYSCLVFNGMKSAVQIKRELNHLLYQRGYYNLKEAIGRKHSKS

As to `Cn1cccc1C(O)C1C=CC2C(=O)N(c3ccccc3)C(=O)C2N1Nc1ccccc1` (stereo not given), the z-score was -0.514 in [1]; -1.86 in test [2]; 0.316 in test [3]; -0.615 in test [4]; -0.244 in test [5]; -1.3 in test [6]. Also, the z-score in test [7] was -0.96 (inactive); in test [8] it was -0.509; in test [9], -1.32; in test [10], -0.386 (inactive); in [11], -0.194; in test [12] it was 0.917 (inactive). Moreover, the z-score in test [13] is -0.251 (inactive); in [15] it was 0.571 (inactive); in [16], -0.529 (inactive); in test [17] it was 0.312 (inactive); in test [18], 0.881 (inactive); in test [19] it was 0.0611. Besides, the composite z-score in [14] was 0.0729 (inactive); in test [20], -0.0773.

In the case of `COc1cc(C(O)C2C=CC3C(=O)N(C)C(=O)C3N2Nc2ccccc2)cc(OC)c1OC` (stereo not given), the z-score is 0.212 in test [1]; 0.555 in test [2]; -0.0987 in test [3]; 0.0355 in test [4]; 0.438 in [5]; -0.349 in test [6]. Besides, the z-score in [7] was -0.604 (inactive); in test [8] it was 0.221; in [9] it was -0.471; in [10] it was 0.144 (inactive); in test [11], -0.237; in test [12], -2.86 (inactive). The z-score in [13] is 0.162 (inactive); in test [15], 0.586 (inactive); in [16], 0.155 (inactive); in [17], -0.654 (inactive); in [18] it was -0.852 (inactive); in [19] it was -0.0998. Moreover, the values for the composite z-score in test [14] and in test [20] were 0.377 (inactive) and 0.14, respectively.

On to `CCOC(=O)C[C@H]1[C@H](OC(=O)c2ccc(C(=O)c3ccccc3)cc2)[C@@H](NC(=O)CC(C)C)c2cc(OCCCO)ccc2N1C(=O)c1ccccc1`, for which the z-score was -1.43 in test [1]; -0.408 in test [2]; -0.0606 in test [3]; 0.0631 in test [4]; -1.11 in test [5]; 1.49 in test [6]. Also, the z-score in test [7] was 0.275 (inactive); in [8], 0.52; in test [9], 0.242; in test [10], 0.256 (inactive); in test [11], -0.358; in test [12] it was 0.325 (inactive). Also, the z-score was 0.0303 (inactive) in test [13]; 0.714 (inactive) in test [15]; -0.0649 (inactive) in [16]; -0.794 (inactive) in test [17]; -0.717 (inactive) in [18]; -0.281 in test [19]. Further, the composite z-score in [14] was -0.235 (inactive); in [20] it was -0.0773.

Consider `COc1cc(OC)c(C(O)C2C=CC3C(=O)N(Cc4ccccc4)C(=O)C3N2n2cnnc2)cc1Br` (stereo not given), for which the z-score in [1] was -0.407; in test [2], 0.767; in test [3], -0.161; in test [4] it was -0.125; in [5] it was -0.0145; in test [6], -0.769. The z-score in test [7] is 0.771 (inactive); in test [8], -0.345; in test [9], -0.395; in [10], -0.963 (inactive); in test [11], -0.797; in [12], -8.67 (active). The z-score in test [13] is -0.982 (inactive); in test [15] it was -0.169 (inactive); in test [16], -3.92 (inactive); in test [17] it was -0.514 (inactive); in test [18], -0.905 (inactive); in test [19], -1.21. Besides, the values for the composite z-score in test [14] and in test [20] were -0.552 (inactive) and 0.197, respectively.

In the case of `CCCCCCc1nc(Cc2cc(OC)c(OC)c(OC)c2)cc2c1[Si](C(C)C)(C(C)C)OC2`, the z-score was -1.79 in test [1]; 0.5 in [2]; 0.0671 in test [3]; -3.02 in [4]; -4.45 in [5]; 0.785 in test [6]. Moreover, the z-score is 0.705 (inactive) in test [7]; -1.06 in test [8]; -0.48 in test [9]; 1.64 (inactive) in test [10]; 0.842 in test [11]; 0.273 (inactive) in [12]. Moreover, the z-score in test [13] is 0.0456 (inactive); in test [15], -0.215 (inactive); in test [16], -0.0979 (inactive); in test [17], -0.284 (inactive); in test [18], -0.279 (inactive); in test [19], -0.295. Besides, the figures for the composite z-score in [14] and in [20] were -2.69 (inactive) and 0.0009, respectively.

In the case of `COC(=O)C/C=C/C[C@]1(O)C(=O)N(C)c2ccccc21`, the z-score in test [1] is 1.59; in test [2] it was 0.349; in test [3], 1.39; in test [4], 0.672; in [5], -0.419; in [6], 1.25. Moreover, the z-score is -0.694 (inactive) in test [7]; -0.838 in test [8]; 2.2 in test [9]; 0.946 (inactive) in test [10]; 0.197 in test [11]; -1.81 (inactive) in test [12]. Further, the z-score in [13] was 0.913 (inactive); in [15], 0.732 (inactive); in [16], -2.6 (inactive); in [17], 2.38 (inactive); in test [18], 0.875 (inactive); in test [19], 0.547. For the same compound, the composite z-score in [14] is -0.429 (inactive); in test [20] it was -0.0861.

For `COC(=O)[C@@]1(Cc2ccccc2)[C@H]2c3cc(C(=O)N(C)C)n(Cc4ccc(C)o4)c3C[C@H]2CN1C(=O)c1ccccc1`, the z-score in test [1] is -2.02; in test [2], 0.827; in test [3] it was -0.735; in test [4] it was -1.01; in test [5], -3.69; in [6] it was 0.598. Besides, the z-score in test [7] is -2.61 (inactive); in [8], -0.951; in test [9], -1.88; in test [10] it was -1.42 (inactive); in [11] it was -0.98; in test [12] it was 1.51 (inactive). Also, the z-score in test [13] was -3.41 (inactive); in test [15], 3.55 (inactive); in test [16], 1.25 (inactive); in [17], -0.513 (inactive); in test [18], -1.08 (inactive); in test [19] it was -3.13. Moreover, the results for the composite z-score in [14] and in test [20] were -2.93 (inactive) and 0.696, respectively.

On to `C#CCN(Cc1ccccc1Br)[C@H](/C=C/c1ccccc1)[C@@H](O)Cc1ccccc1`, for which the z-score in test [1] is -0.892; in [2], -0.566; in test [3] it was -1.54; in test [4] it was -1.63; in [5], -3.89; in test [6], -2.68. Besides, the z-score in [7] is -0.694 (inactive); in test [8], -0.538; in test [9], 0.42; in test [10], 2.3 (inactive); in test [11] it was 1.71; in test [12], 0.31 (inactive). For the same compound, the z-score was -0.309 (inactive) in [13]; -0.0825 (inactive) in test [15]; 1.05 (inactive) in test [16]; 1.84 (inactive) in [17]; 1.24 (inactive) in test [18]; -0.971 in [19]. Also, the composite z-score in [14] is 0.342 (inactive); in test [20], -0.0559.

As to `Oc1ccc2cc[n+](Cc3cc4c(cc3Br)OCO4)cc2c1`, the z-score is 1.58 in test [1]; -0.35 in test [2]; 0.312 in test [3]; 0.677 in test [4]; -1.77 in [5]; -1.12 in [6]. Also, the z-score was 0.418 (inactive) in test [7]; -0.123 in test [8]; 0.313 in [9]; -0.585 (inactive) in test [10]; -0.269 in [11]; -0.72 (inactive) in test [12]. Moreover, the z-score is -0.526 (inactive) in [13]; -0.159 (inactive) in test [15]; 1.31 (inactive) in test [16]; 0.364 (inactive) in [17]; 0.161 (inactive) in test [18]; -0.135 in [19]. Moreover, the composite z-score in test [14] is -0.625 (inactive); in test [20], -0.281.
